# Measurements reported in the supplement of paper PMC12632987.
# B1: GBRAPL2_53_7365 (protein)
# chain: MTLVEVEHVDPEKMRAAAKKIAEVAKKHGLKIKVVFVDDEANVTEVTANAEEALKIAEEWIEKGHVILEVELPDDLEEVKEEIIDIAAEEGAVVSVEELE
# B2: GBRAPL2_54_7381 (protein)
# chain: AKKVEIVADFIVEGTPEELAKVEKVATELSKKLAEELAAKYGATSTLSFEREDGVLLLTVTIVTDESAVDDVLDRLEELRDEIEKRTGVKVNLVIGIKEL
# B3: GBRAPL2_53_7364 (protein)
# chain: MYLVEVEHPDKEKLLKAAEEIAKIAKKHNLKITVIFVKEDGTVERYTANAEEALKIAKEWIEKGDVILEVKLPDSLEEVKEEIIDAAAKNGAVVSVEELE
# B4: GBRAPL2_53_7360 (protein)
# chain: MIVIDIAHPDKEVVKKAAEKIFDIVKEAGVEVEVTVTTEDGKVEKLTGSVDDIKAKVTELAAKQPVLIEITLPDSAKETAEKIVDVALEEGATVSVEELE
# B5: GBRAPL2_54_7371 (protein)
# chain: ETTVEIEATFLAEGTPEELARVRAVALEELEELKKELKEKFGAESEISAEEEDGVLSVTVTITTKKENLDEVLDLLEATRDRIAARTGLPVALVIGIKEL
# B6: GBRAPL2_54_7372 (protein)
# chain: MTIVEIEATFIAEGSDEELERIEEVALRELKKLAERLKKEFGAESEISSEREDGVLSVTVKITTEKENVDEVLDLLEETRERISRETGRPVSLVIGIKEL
# B7: GBRAPL2_53_7358 (protein)
# chain: MLVVEIAHPDPAVVKEAAKKILAVIKEDGVEAKVTVTTENGEVKVLTGDIDKIEAEVTALAAKQPVLISIELPDSAEETVEKMEDIALEAGATVSVYREP
# B8: GBRAPL2_53_7361 (protein)
# chain: MIEIDIAHPDPAVVKKAAEKIFDVAEENGVEVEVEVTTEDGTVTRLTGSIEEIREKVTAMAAKQPVLITIYLPDEAEETAEEIEDIALEEGATVSREVLP
# B9: GBRAPL2_54_7369 (protein)
# chain: MKIVEVTFVAEREFFLANRERIRAAALATYAELRKRLPDKVGELLSEEYSETPDYGSLSLDIEVDESALDEVIDAFEATRDALSAELGHPVHVVIGIGDK
# B10: GBRAPL2_54_7386 (protein)
# chain: MKKVNITIDFVAEGDPETLAKVEEVAEKEIEKMEEELKEKYGAETERSVEREDGVLTVTVDVTVPEEAVDDVIDLALETAERISKETGVKVSVVIGAEEL
# B11: GBRAPL2_54_7380 (protein)
# chain: MKKVLITGEFIVEGDEESLEKVKKVAEEKSKELSEELKKKYGAESTISFEEEDGVLYITIDIITDEEAVDDVIDKLEELKKEIEKETGLKVSLVIGIEYL
# B12: GBRAPL2_54_7375 (protein)
# chain: MKKVEIEIDYIVEGNEEELKKVREVLKKELEKMKKELEEKFNATVEVSEEYENGVLTVTVKVIVDEEHVDEVIDLALETAERVSKETGVKVNVVIGIKEL
# B13: GBRAPL2_54_7387 (protein)
# chain: MKIIEIEIDYIAEGDDETLDKVEKVALEEIEKLKKELKEKYGAETEIEVEREDGVLSVTVTVITKEENVDEVIDLAEETAKEISEKTGIKVSVVIGLKEL
# B14: GBRAPL2_54_7368 (protein)
# chain: MIEVEITVVMKRENFLKHKELIKKILLEKVEELKKEHPDLIEKILEIEEEEYPDVGLLSIKILAKPEAEDLIRDLAEEIQKELEKKTGEKVHVVVAFGEL
# B15: GBRAPL2_53_7359 (protein)
# chain: MIEIDIAHPDKAVVKEAADKIFDVVEENGVEVEVTVTDENGTVTKLTGSVEEIREKVTAMAAKQPVLITIKLPDSAKETAEKIEDIALEKGATVSREELE
# B16: GBRAPL2_53_7367 (protein)
# chain: MTLVEVEHPDKEKLLKAAEKIAEIAKKLGVNITVIFVKSDGSVERFTANAEEALKIAREKIKEGDVIIEVELEDSQEEALEEIIDAAAEAGAVVSVEKLP
# B17: GBRAPL2_53_7363 (protein)
# chain: MYEVEVEHPDKEKLLRAAEKIAEIAEKHGLKITVTFVKEDATVEVHTADAKEALKIAKENIEKGDVILTVRLPDSLEEVREELIDAAAEEGAVVSVTELP
# B18: GBRAPL2_54_7373 (protein)
# chain: MTKVLIEATFIAEGTPEELAEVRKVALEELEKLKKELKEKFGAESKISSEEEDGVLSVTVEITTEKENLDEVLDLLEETRERIAERTGRPVSLVIGIKEL
# B19: GBRAPL2_54_7370 (protein)
# chain: ETIIEIEATFIAEGSEEELEEVEKVALEKLAELSEKLKKEFGAESEISSERENGVLSVTVKITTKKEDLDKVLDLLEETRDEISKETGKKVSLVIGIKEL
# B20: GBRAPL2_54_7376 (protein)
# chain: MKKVEIEIDYIVEGDPAELARVEAVLKKELAEMEKTLKSKFNAKTTVSSEVEDGVLTTTVTVITDESHVDEVIDLALETAERVSAETGVKVSVVIGIKEL
# B21: GBRAPL2_54_7382 (protein)
# chain: AKKVRITIEFIVEGNEEELEKVKKVAKELSEELAKELKEKYGATSSISFEEENGVLTITIDVITDESAVDDVIDRALELKEEIEKKTGLKVSVVIGIEYL
# B22: GBRAPL2_54_7388 (protein)
# chain: MKKIRITVDFIAEGNDEELAKVEKVLLEELEKFKKELKEKFNAKTEISVERENGVLTITVDVITEEKDVDEVIDLADEVAKEVEKKTGVKVSVVIGIEEL
# B23: GBRAPL2_53_7366 (protein)
# chain: MTEVEIEHPDKEKMLKAAKKVFELVKERNLKVTVIYVDENANVTRVTANAEEALKIAEEWIEKGDVILEVILPDSEEELKEKIIDIAAENGAVVSVEELE
# B24: GBRAPL2_53_7357 (protein)
# chain: MLRLSIAHPDPAVVAEALRRIFEILREAGVEAEVVVTLEDGTVVRLTGDLDEIEARVTELAAKQPVLVDIYMPDSAEETVEEMEDAALDAGATVSVERVP
# B25: GBRAPL2_54_7379 (protein)
# chain: MKIVEVEITYLATGNEEELKKVEEVAKKKVEEFKKELEEKYGAKTTTSVEIEDGVLSYTVTVITKEENLDEVIDKALEMAKEIEKETGVKVSVVIGTKEL
# B26: GBRAPL2_53_7362 (protein)
# chain: MWLVEVEHPDKEKLLKAAKEIFKIAKENGLKVTVKFVKEDGTVEEKTLNAEEALKYVEEKVKEGDVILEIELPDSLEEAKEKIIDAAAKHGAVVSVEELE
# B27: GBRAPL2_54_7377 (protein)
# chain: MKKVEITIDYIVEGDEEELKRVREVLEKELEKMEKELKEKFNAKTEVSVEVEDGVLTVTVDVIVDEKDVDKVIDLALKTAEEVSKKTGVKVNVVIGIKEL
# B28: GBRAPL2_54_7378 (protein)
# chain: MKIVEVEVDYIAQGNDEELEKVEKVAKEELAKLTEELAKKYGAKTTTSVEREDGVLSVTLTVIVKESDLDAVIDLALETAKRIEEKTGVKVSVVIGTKEL
# B29: GBRAPL2_54_7374 (protein)
# chain: MKKVEITIDYVVEGNEEELEKVEKVLKKELEELKKKLESEFNAKTKISVERENGVLTIEVDVITDEKDVDKVIDLALETAKKVSEKTGVKVSVVIGIKEL
# B30: GBRAPL2_54_7385 (protein)
# chain: MTKVLVEIDFLVEGDEEELAEVEKVLLEEIEKMKKELKEKYGAEVTVEVEREDGRLLVTVTVLTPKEAVDDVIDLAEKMRDEVEAKTGVKVHVVIGIEEL
# B31: GBRAPL2_54_7383 (protein)
# chain: AKKIEIEIDYIVEGDKESLEKVKKVFTELSKKMAEELKEKYGAETKIEFEEENGVLTGTITVITDESHVDEVIDRALELKKEIEKKTGLKVNVVIGIKEL
# B32: GBRAPL2_54_7389 (protein)
# chain: MKMIEIVIDYIAEGDDEELDKVEEVLLELLEEFKKELKEKYGATVEVSVEREDGVLTVTVTVIVKEEDVDDVIDLADKVAKEVEAKTGVKVSLVIGIKEL
# Molecular target: GABARAPL2, P60520
# Assay: median log2 fold change of GCK-ALFA target abundance (FLAG IP / Myc IP barcode read proportion) (log2 ratio); each designed protein is fused to an ALFA-tag nanobody in HEK293 cells to bring the named protein to FLAG-tagged glucokinase (GCK); Myc marks an untargeted standard; higher = target protein stabilised (more abundant)
# Settings: target protein: 3xFLAG-MCP-GCK-ALFA reporter; HEK293 landing pad (RPLP)
# Method in brief: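 HEK293 landing-pad cells received a recombined binder library fused to the ALFA nanobody and were induced with 2 μg mL^−1 doxycycline, then transfected with a plasmid encoding a FLAG-tagged target and a Myc-tagged standard. Lysates were collected after 48 h for anti-FLAG and anti-Myc immunoprecipitation, and the circular RNA barcodes were reverse transcribed, amplified and sequenced. Target abundance for each binder is the median log2 ratio of FLAG to Myc barcode read proportions. Barcodes had to reach a proportion of at least 10^−7 in both replicates, each binder needed at least 3 barcodes per replicate, a pseudocount of 10^−6 was applied, and the two replicates were pooled.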
# Sequence of GABARAPL2, P60520 (P60520 whole entry, the tested form may be a part): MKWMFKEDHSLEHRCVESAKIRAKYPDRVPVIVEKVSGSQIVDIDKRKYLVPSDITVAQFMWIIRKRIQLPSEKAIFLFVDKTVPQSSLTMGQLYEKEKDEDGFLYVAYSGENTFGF
row,Binder,median log2 fold change
1,B1,0.0119
2,B2,-0.18
3,B3,0.221
4,B4,0.111
5,B5,-0.0591
6,B6,0.186
7,B7,0.217
8,B8,0.219
9,B9,-0.231
10,B10,-0.458
11,B11,0.0537
12,B12,-0.389
13,B13,-0.429
14,B14,-0.39
15,B15,0.276
16,B16,0.299

row,Binder,median log2 fold change
1,B17,0.174
2,B18,0.0324
3,B19,-0.0409
4,B20,-0.212
5,B21,0.121
6,B22,-0.363
7,B23,-0.0323
8,B24,0.126
9,B25,-0.192
10,B26,0.16
11,B27,-0.193
12,B28,-0.111
13,B29,-0.179
14,B30,0.154
15,B31,-0.128
16,B32,-0.265
